From PubChem BioAssay
An excerpt weighted towards active compounds, which were near 7.4% of everything screened.
SMN2 splice enh: increases expression of the SMN2 splice variant; HEK293 SMN2-luciferase splicing reporter, luminescence, 30-36 h; AID 1458; 2.8% of 210,000 active; Potency, µM (highest dose often 46.1 µM), hits mostly activators; also: nearly all actives have a fitted effect of over 55% in size
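HEK293 cells carry an SMN2 […]–luciferase reporter in which exon 7 inclusion puts luciferase in frame. Cells were plated 10-12 h before compound addition, then incubated 30-36 h at 37C. ONE-Glo luminescence was read; sodium butyrate at 4.5 mM final served as control.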
NPC1 promoter act: activates the NPC1 promoter; Huh7 NPC1 promoter luciferase reporter, 24 h; Potency, µM (top dose mostly 9.22 µM), most hits filed as activators; 2.4% of 320,000 active; AID 485313; also: nearly all actives have a fitted effect of over 60% in size
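Luminescence from an NPC1 promoter-driven luciferase reporter in stably transfected Huh7 cells was measured after 24 h compound treatment at 37 °C, followed by 10 min ambient incubation with luciferase detection reagent.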
ELG1 genotoxic: genotoxicity induction in ELG1-luciferase HEK293T cells. 1.3% of 330,000 active. Potency, µM (titrated, usually from 46 µM), usual class: activators. AID 504466. HEK293T ELG1-luciferase reporter, luminescence, 16 h; also: nearly all actives have a fitted effect of over 60% in size
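Step 1: seed 2,000 HEK293T ELG1-luciferase cells per well. Step 2: add compound or DMSO, incubate 16 hr at 37 °C. Step 3: ONE-Glo, 30 min at room temperature, read luminescence.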
Rab9 promoter act: activators of Rab9 promoter | Huh7 Rab9 promoter-luciferase reporter, luminescence, 24 h | Potency, µM (highest dose often 9.22 µM), hits mostly activators | 2.8% of 320,000 active | AID 485297; also: nearly all actives have a fitted effect of over 60% in size
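Huh7 cells stably carrying a Rab9 promoter-luciferase reporter, 1500 cells per well in OP-MEM I with 10% FBS, treated with compound 24 hours at 37C. Luciferase activity read by luminescence after 10 minutes with Amplite reagent.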
FLuc counter: firefly luciferase modulation, counter-screen for miR-21 project. Potency, µM (titrated, usually from 57.5 µM), usual class: inhibitors. P08659. 6.9% of 360,000 active. purified FLuc, Km substrates, luminescence inhibition; also: nearly all actives have a fitted effect of over 55% in size
Target sequence (P08659 whole entry, looked up): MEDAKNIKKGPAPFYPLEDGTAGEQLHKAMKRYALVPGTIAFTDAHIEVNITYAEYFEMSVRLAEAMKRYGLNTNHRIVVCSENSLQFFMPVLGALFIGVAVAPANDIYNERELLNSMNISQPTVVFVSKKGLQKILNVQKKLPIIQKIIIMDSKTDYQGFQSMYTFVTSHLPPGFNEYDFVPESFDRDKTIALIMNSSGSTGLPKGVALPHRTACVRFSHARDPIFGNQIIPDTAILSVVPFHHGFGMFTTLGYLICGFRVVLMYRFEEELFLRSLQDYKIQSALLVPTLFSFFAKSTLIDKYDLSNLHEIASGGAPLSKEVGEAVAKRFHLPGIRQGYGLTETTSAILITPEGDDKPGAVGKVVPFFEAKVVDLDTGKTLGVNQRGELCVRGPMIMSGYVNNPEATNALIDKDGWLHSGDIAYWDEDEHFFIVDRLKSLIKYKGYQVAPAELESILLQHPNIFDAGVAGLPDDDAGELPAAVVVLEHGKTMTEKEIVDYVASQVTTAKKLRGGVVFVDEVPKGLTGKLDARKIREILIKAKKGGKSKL
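Purified P. pyralis luciferase, 10 nM final, with Km-level 10 uM D-luciferin and 10 uM ATP in 50 mM Tris acetate pH 7.5, 10 mM Mg acetate, 0.01% Tween-20, 0.05% BSA; 6-point qHTS titration about 60 µM downward; luminescence read.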
A number is an active result; – = inactive; ? = inconclusive; · = no result shown; [ ] = dose if it differs, or a comment. Calls follow the shape of the dose curve; as a rule, active = well fitted curve in the direction sought with a large enough effect; inconclusive = small, poorly fitted or top-dose-only effect, or another doubt; inactive = no such curve, though single readings can be large; an effect the other way counts as inactive or inconclusive.

SMILES	SMN2 splice enh	NPC1 promoter act	ELG1 genotoxic	Rab9 promoter act	FLuc counter
Cc1nc(CN(C)C(=O)c2cc(COc3c(F)cccc3F)on2)cs1	·	–	–	–	–
CC(C)(C)c1ccc2c(c1)C(=O)c1ccccc1C2=O	·	0.89µM	?	0.56µM	1.3µM
O=C(O)/C=C/C(=O)c1ccc2c(c1)NC(=O)CO2	–	–	–	–	–
CC(C)Oc1ccc(OCCn2c(S(=O)(=O)O)nc3c(N)ncnc32)cc1	·	–	–	–	?
CC(C)(C)c1ccc(OCC(=O)O)cc1	?	–	–	–	?
Cc1ccc(S(=O)(=O)N2CCCCC2)c2nsnc12	·	–	–	–	–
COC(=O)c1ccccc1NC(=O)Nc1cc(C(C)(C)C)on1	·	2µM	16µM	0.89µM	–
CC(C)NC[C@H](O)COc1cccc2ccccc12	–	–	·	–	·
Cn1cccc1/C=N/NC(=O)c1cccc(OC(F)(F)C(F)F)c1	–	–	–	–	21µM
Cn1c(CS/C(N)=N/N=C/c2ccccc2)c(Br)c(=O)n1-c1ccccc1	–	–	–	–	15µM
C[C@@H]1C=C[C@](Cc2ccccc2)(C(=O)NCCCNc2ncc(C(F)(F)F)cc2Cl)N1C(=O)c1ccccc1	–	·	·	·	·
COc1ccc(OC)c(NC(=O)C2Cc3ccccc3CN2S(=O)(=O)c2ccc(F)cc2)c1 (stereo unspecified)	–	·	·	·	–
Br/C(=N\Nc1nn[nH]n1)c1ccncc1	–[9.22 µM]	·	·	·	·
Oc1c(C=NCc2ccccc2)sc2ccccc12	–	?	?	2.8µM	11µM
O=C(Nc1ccccc1)Nc1cccc2cccnc12	14.1µM	–	6.31µM	–	6.01µM
CCN=C1NN=C(c2ccc(C)cc2)CS1	?	?	?	?	1.07µM
Cc1ccc(-c2csc(NC(=O)c3ccc(Br)cc3)c2C(=O)O)cc1	·	2.5µM	–	3.5µM	12µM
Cc1nc(SCCC(=O)O)c2cc(-c3ccccc3)sc2n1	·	–	–	–	0.67µM
O=C(NN1C(=O)/C(=C/c2ccc(O)c(O)c2)SC1=S)c1ccccc1	·	–	–	–	?
CC(C)c1nc2cc3ccccc3cc2[nH]1	–	–	–	–	19µM
CC1=C(C(=O)N(C)C)C(c2ccc(C)s2)NC(=S)N1 (stereo unspecified)	–	–	–	–	–
COc1ccc(Br)cc1/C=N/Nc1cccc(C(=O)O)c1	11µM	3.2µM	?	1.6µM	21µM
CCN1CCN(c2cc(C)c3cc(NC(=S)N4CCCC(C)C4)ccc3n2)CC1 (stereo unspecified)	?	–	–	?	?
Cc1ccc2nc(NC(=O)c3ccccn3)sc2c1	·	?	0.16µM	?	0.17µM
CCOC(=O)c1c(C)[nH]c(C(=O)N/N=C/c2cc([N+](=O)[O-])ccc2O)c1C	·	–	–	–	?
SMILES	SMN2 splice enh	NPC1 promoter act	ELG1 genotoxic	Rab9 promoter act	FLuc counter
CN(C)/C=N/c1nc2ccc3c(c2s1)CCCC3	14.1µM	2.51µM	?	3.55µM	6.01µM
COc1ccccc1NC(=O)c1cc(-c2ccc(OC)c(OC)c2)nc2ccccc12	·	–	–	–	9.53µM
CS(=O)(=O)N1N=C(c2cccs2)CC1c1ccccc1 (stereo unspecified)	·	–	–	–	–
O=S(=O)(Cc1cc(-c2ccccc2Cl)no1)c1ccccc1	?	?	?	2.8µM	17µM
CCCn1c(C)cc(C(=O)Cn2nnc3ccccc3c2=O)c1C	12.6µM	1µM	?	0.891µM	4.26µM
COCCNC(=O)c1cc2sc3ccccc3c2s1	14.1µM	?	14.6µM	2.82µM	10.7µM
O=C(c1ccco1)N1CCN(c2nc(-c3ccc(F)cc3)cs2)CC1	·	–	–	–	23.9µM
CCc1cccc2sc(N3CCN(C(=O)c4ccc([N+](=O)[O-])o4)CC3)nc12	·	–	–	–	–
Oc1c(Cl)cc(Cl)cc1C=Nc1ccc(N2CCOCC2)cc1	·	–	–	–	?
Cc1ccccc1OCc1nc(-c2ccc(NC(=O)c3ccc4c(c3)OCO4)cc2)no1	–	–	–	–	?
CCOC(=O)c1ccc(NC(=O)N2CCc3ccccc32)cc1	15.8µM	1.78µM	8.2µM	1.78µM	1.9µM
Cc1ccc2c(c1)N(C(=O)N1CCC(C(=O)NCCC3=CCCCC3)CC1)CC(C)O2 (stereo unspecified)	·	·	·	·	–
Cc1ccc(C2=Nc3ccccc3N(CC(=O)NCc3ccccc3Cl)C(=O)C2)cc1C	·	·	·	·	9.5µM
Cc1cc(C)n2nc(C(=O)NCc3ccccc3)cc2n1	–	–	–	–	–
O=C(Nc1nc(-c2nc3ccccc3s2)cs1)C1CC1	7.08µM	1.41µM	2.59µM	0.708µM	3.01µM
c1ccc(-n2ncc3c(N4CCCCC4)ncnc32)cc1	–	0.32µM	0.46µM	?	0.27µM
CCCCC/C=C\C/C=C\C=C\[C@@H](O)C/C=C\CCCC(=O)O	–	·	·	·	·
COc1ccc2ccccc2c1CNC(C)CCc1ccccc1 (stereo unspecified)	·	–	–	–	–
COc1ccc(CCC(=O)OCC(=O)N(CC(C)C)c2c(N)n(Cc3ccccc3)c(=O)[nH]c2=O)cc1	·	–	–	–	–
O=C1ON=C(c2ccccc2)/C1=C\c1ccco1	·	–	–	–	?
COc1ccc(CNC(=O)c2ccc(N3CCOCC3)c([N+](=O)[O-])c2)cc1	–	–	–	–	–
Cc1cc(C)nc(SCc2ccc(Cl)cc2)n1	·	–	–	–	–
Cc1ccc2c(=O)cc(C(=O)Nc3ccc(S(=O)(=O)N4CCCCCC4)cc3)oc2c1C	–	·	·	·	–
Cc1ccc2nc(SCC(=O)NCc3ccc(F)cc3)nc(=O)n2c1	·	–	–	–	–
O=C(/C=C/c1cccs1)N1CCN(c2ccc(O)cc2)CC1	–	–	–	–	–
SMILES	SMN2 splice enh	NPC1 promoter act	ELG1 genotoxic	Rab9 promoter act	FLuc counter
CC(C)Oc1ccc(C(=O)NC(Cc2c[nH]c3ccccc23)C(=O)NN)cc1 (stereo unspecified)	·	–	–	–	12µM
CCN(CC)CCCNC(=O)c1c(C)oc2ncnc(N3CCOCC3)c12	·	·	·	·	–
CC(=O)c1c(C)[nH]c(C(=O)CSc2ccc(F)cc2)c1C	·	?	–	–	13µM
CNC(=S)Nc1cccc(C(=O)O)c1	–	–	–	–	–
Cc1c(NCc2nc3ccccc3[nH]2)c(=O)n(-c2ccccc2)n1C	–	–	–	–	15.1µM
COc1cc(SC)ccc1C(=O)Nc1cccc(C2OCCCO2)c1	·	3.5µM	–	1.4µM	17µM
CC1Cc2ccccc2N1C(=O)CN1C(=O)NC(C)(CCc2ccccc2)C1=O (stereo unspecified)	·	–	–	–	–
CCOC(=O)c1sc(NC(=O)Nc2ccc(Cl)cc2)cc1C	–	–	?	–	6.7µM
COc1ccccc1CNC(=O)CSc1ccc(C)cc1	–	–	–	–	–
Cc1ccc(NC(=O)c2ccc(-c3cccc(Cl)c3C)o2)cc1	–	·	·	·	7.6µM
Cc1ccc(NC(=O)Nc2ccc(Cl)c(Cl)c2)nc1	·	?	?	4.47µM	?
CCOC(=O)N/N=C/c1ccccc1F	?	2.5µM	–	2.8µM	?
